High-throughput results: PubChem, National Center for Advancing Translational Sciences (NCATS)
The full list was thinned out, with hits kept by preference.
Pf Dd2 inh – Plasmodium falciparum Dd2 growth inhibition; P. falciparum Dd2 growth, SYBR Green, 72 h; Potency, µM (series often up to 28.9 µM), usual class: inhibitors; 120,000 tested, 4.3% active; active = well fitted inhibition curve with a large enough effect; also: nearly all actives have a fitted effect of over 65% in size
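Infected erythrocytes (Dd2, 0.3% parasitemia, 2.5% hematocrit final) are added to compound in RPMI-1640/Albumax II medium, grown 72 h at 37C in low oxygen, then lysed with saponin/Triton-X containing SYBR Green and read by fluorescence.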
A number is an active result; 0 = inactive; [ ] = dose if it differs, or a comment.

SMILES | Pf Dd2 inh
CCCCN(CCCC)CC(O)Cn1cc(/C=C/C(=O)c2ccccc2)c2ccccc21 (stereo not drawn) | 0.89µM
COc1ccccc1C(=O)N(C)Cc1cccn1C | 0
COc1cccc(N2CCN(C(=O)c3cnn(C(C)(C)C)c3C3CCN(C(=O)OC(C)(C)C)CC3)CC2)c1 | 12.6µM
Cc1ccccc1C(=O)Nc1sc2c(c1C(=O)O)CCC(C(C)(C)C)C2 (stereo not drawn) | 0
COc1ccc(-c2cc(N3CCC(NC(=O)c4cccnc4)C3)n[nH]2)cc1 (stereo not drawn) | 0
CN(C)CCNC(=O)c1ccc2nc(CCc3ccccc3)oc2c1 | 0
COc1cccc(-c2cc3c(=O)n(CCNC(=O)c4ccccc4F)ccn3n2)c1 | 13µM
Cc1nc2ncccn2c1C(=O)N1CCC2(CCCN(C)C2=O)C1 (stereo not drawn) | 0
COc1ccc(CN2Cc3[nH]nc(-c4ccccc4Cl)c3CC2=O)cc1 | 0
CC(C)CCN1CCNC(=O)C1CC(=O)N(Cc1cnn(C)c1)C1CC1 (stereo not drawn) | 0
N#Cc1cccc(CN2CC[C@H]3C(=O)NCCCCCCN(Cc4ccncc4)[C@@H]3C2)c1 | 13µM
CCOC(=O)c1c(NC(=O)COc2ccccc2F)sc2c1CCCC2 | 0
COCc1nc(CCNC(=O)C2CCC2)no1 | 0
O=C(CC1CNCCO1)NCc1nc(-c2cccc(F)c2)c(-c2ccccn2)[nH]1 (stereo not drawn) | 0
O=C(Cn1nc2n(c1=O)CCCCC2)NCc1ccc(F)cc1 | 0
COc1ccc(C2Cn3nnc(-c4noc(-c5ccc(N(C)C)cc5)n4)c3CO2)cc1 (stereo not drawn) | 0
COCCOC1CN(C2CCN(Cc3ccc(F)c(F)c3)CC2)C12CCCCC2 (stereo not drawn) | 2.5µM
COC[C@]1(O)CCN(S(=O)(=O)c2cccc(C(=O)O)c2)CC1(C)C | 0
CC[C@H]1CN(C(=O)Nc2ccccc2)CC[C@H]1CC(=O)NCc1ccccc1 | 0
NCCc1cccc(CN2CCC(OCc3ccccc3)CC2)c1 | 4.5µM
COCCN1CCC(CN(Cc2ccncc2)C(=O)c2ccc(=O)n(C)n2)CC1 | 0
CCOCc1nc(C2CCCN(C(=O)c3cnccn3)C2)no1 (stereo not drawn) | 0
COc1ccccc1C(CC(=O)NCC(C)C)c1cn(C)c2ccccc12 (stereo not drawn) | 0
Cc1noc2ncnc(N3CCC4(CC3)CC(c3ccccc3)CN(C)C4)c12 (stereo not drawn) | 11.2µM
COc1ccc(C(=O)N2CC[C@H]3COC(=O)N3c3cc(F)ccc3C2)cc1 | 0
SMILES | Pf Dd2 inh
Cc1ccc(N2C(=O)N(Cc3cccc(Cl)c3)c3ccccc3S2(=O)=O)cc1 | 0
Cc1noc(C)c1[S+](=O)([O-])N1CCCC(c2nn(-c3ccc(F)cc3)c(=O)[nH]2)C1 (stereo not drawn) | 0
CCOC(=O)c1ccc(N2CC3=C(C2=O)C(c2ccc(OC)cc2)NC(=O)N3C)cc1 (stereo not drawn) | 0
COC(=O)c1ccc(Cl)cc1NC(=O)N1CCC(CN2CCC(C)CC2)CC1 | 10µM
CCNC(=O)N1CCC(CCOc2ccccc2)C1 (stereo not drawn) | 0
CC(C)(C)CC(=O)N1CC[C@H]2COC(=O)N2c2cc(F)ccc2C1 | 0
CN1C(=O)CCC2(CNC(=O)c3cccn3C)CCC=C12 (stereo not drawn) | 0
COc1ccccc1-c1ccc2ncc(Nc3ccc(CCO)cc3)n2n1 | 0
CC(C)CNC(=O)CCC1CCN(S(=O)(=O)c2ccccc2F)CC1 | 0
COc1ccc(C(=O)N2C[C@@H]3C[C@H](C2)c2ccc(NS(=O)(=O)c4ccccc4C#N)c(=O)n2C3)cc1 | 0
COc1cncc(Nc2cnc3ccc(-c4ccccc4OC)nn23)c1 | 2.5µM
CCN(CC)CCNC(=O)c1cn(CC)c2ccc(S(=O)(=O)N3CCc4ccccc4C3)cc2c1=O | 0
O=C(CCc1ccccc1)N1CCC2(CC1)CC(O)CCO2 (stereo not drawn) | 0
OC[C@@H]1O[C@H](CN(Cc2cccc(Cl)c2)Cc2cccc(Cl)c2)C(N2CCOCC2)[C@@H]1O (stereo partly drawn) | 0
Cc1cc(C)cc(NC(=O)CN2C(=O)CSc3ccc(S(=O)(=O)N4CCCC4)cc32)c1 | 0
Cc1cccc(CC(=O)N2CCC3(CC2)CC(N(C2CC2)S(C)(=O)=O)CCO3)c1 (stereo not drawn) | 0
COc1ccccc1-c1cn2c(n1)CO[C@@H](CNCc1ccc(F)cc1)C2 | 0
O=C(c1ccc2c(c1)OCO2)N1CCCN(c2cc(-c3ccc(F)cc3)[nH]n2)CC1 | 0
CC(=O)c1cccc(-n2c(=O)c3c4c(sc3n(Cc3cccc(C)c3)c2=O)CN(C(C)=O)CC4)c1 | 0
COc1ccc(-c2nc(C(C)C)nc3c2CCN(C(=O)c2ccc(F)cc2)CC3)cc1 | 11.2µM
CNC(C)c1ccncc1 (stereo not drawn) | 0
COC1CCOC2(CCN(S(=O)(=O)c3ccccc3C)CC2)C1 (stereo not drawn) | 0
Cc1ccc(NC(=O)CSc2nc3ccccc3c3nc(CCn4cncc4C)nn23)c(C)c1 | 0
COCC(=O)Nc1nc2c(s1)C[C@]1(C)CC[C@@H]3[C@H](OC(=O)[C@H]3C)[C@H]1[C@@H]2C | 0
CC(=O)N1CC2(Cc3ccccc31)CN(C(=O)Cc1ccc(F)cc1)C2 | 0
SMILES | Pf Dd2 inh
O=C(Cc1ccc(OC(F)(F)F)cc1)N1CC(CNc2cccnc2)C2(C1)CN(c1ccccc1)C2 (stereo not drawn) | 0
COc1ccc(C[C@H](NC(=O)C2=C[C@@H](NC(=O)CS(=O)(=O)c3ccccc3)[C@@H](O)[C@H](O)C2)C(N)=O)cc1 | 0
COCCc1noc([C@@H]2CN(C3CCCC3)C[C@H]2CO)n1 | 0
CN(C)c1cc(N2CCCC(N)C2)ncn1 (stereo not drawn) | 0[5.79 µM]
CCOc1ccc2c(c1)c(=O)c(C(=O)c1ccccc1)cn2Cc1ccccc1 | 0
O=C(O)CCCC(=O)N1Cc2ccccc2CC2(CCCCN2CC2CCCC2)C1 (stereo not drawn) | 0
O=C(Nc1ccc(F)c(F)c1)C1CCCN(S(=O)(=O)c2cccc3nonc23)C1 (stereo not drawn) | 0
CC(=O)N1CC2(Cc3ccccc31)CN(C(=O)N(C)C)C2 | 0
COCC1CN(Cc2cccc(OC(F)(F)F)c2)CC12CCNCC2 (stereo not drawn) | 1.26µM
O=C(NC1CCCC1)N1CCC2(CC1)CC(N(C(=O)c1ccccc1)C1CC1)CCO2 (stereo not drawn) | 0
O=C(C1CCC(CNS(=O)(=O)c2ccc(Br)s2)CC1)N1CCN(c2ccccc2)CC1 (stereo not drawn) | 0
COc1ccc(C)cc1NC(=O)CSc1ccc(-c2ccccn2)nn1 | 8.9µM
COc1ccccc1N1CCN(C(=O)Nc2cn(CC(C)C)c(=O)c3ccccc23)CC1 | 0[5.79 µM]
OC1(c2csc(CN3CCc4ccccc4C3)n2)CCN(CC2CCCCC2)CC1 | 3.2µM
O=C(c1ccccc1)N1CCC2(CC1)CCN(CCc1ccccc1)c1ccccc1O2 | 0
O=C(CC[C@@H]1CNC(=O)[C@@H]2C[C@H](NCc3ccc(OC(F)(F)F)cc3)CN12)Nc1ccccc1 | 0
COc1ccc(NC(=O)Cn2c(=O)n(-c3cccc(C)c3)c(=O)c3c2cc(C)n3C)c(OC)c1 | 0
COc1ccc(NC(=O)C(=O)NCCc2ccc(OC)c(OC)c2)c(OC)c1 | 0
CCNC(=O)N1CCc2nc(OCCOC)ccc2C1 | 0
COc1ccc(-n2nc3n(c2=O)CCN(Cc2ccc(F)cc2)C3)cc1 | 0
COc1cccc(CC(=O)N[C@H](Cc2ccccc2)C(=O)N2CCOCCNC(=O)CC2)c1 | 0
